This is part of a sample that, as a whole, favours compounds with a hit. Of some 83,000 tested, about 20% had one in any assay.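 The test compound was applied at a single concentration to cells in 96-well plates for 48 hours, and percent growth was recorded.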 A number with no mark means an inactive call. Calls of active or inactive are those of the source. How the source made its calls: active means growth percent below 10; inactive means the rest.
The compounds below were run on SR leukemia (assay: NCI-60 one-dose screen, 48 h (100 = growth as untreated, 0 = no growth, -100 = all killed)). Details: 10 µM unless noted.

Question: Which growth does the source give for `COc1ccc(-c2nc(-c3cc(OC)cc(OC)c3)[nH]c2-c2ccc(OC)cc2)cc1` here?
Answer: 25.3%

Question: `N#Cc1nc(-c2cccc(Br)c2)cc(-c2ccc(Nc3nc(N4CCCCC4)nc(N4CCCCC4)n3)cc2)c1N` was tested. Which growth did it give?
Answer: 11.9%

Question: `NC(N)=N/N=C\c1ccc(OCc2ccccc2)cc1` was tested. Which growth did it give?
Answer: 75.4%

Question: `CCN(CC)CCC(CNc1ccnc2cc(Cl)ccc12)c1ccc(O)cc1` (centres undefined) was tested. Which growth did it give?
Answer: 47.5%

Question: Which growth does the source give for `COS(=O)(=O)CCN(CCOS(C)(=O)=O)S(C)(=O)=O` here?
Answer: 95.5%

What follows are compounds tested on RPMI-8226 leukemia in the same assay as above. Details: 10 µM unless noted.

Question: How did the growth turn out when `COc1ccc(-c2cn(-c3cccc(C(=O)/C=C/c4ccc(O)c(OC)c4)c3)c(=O)[nH]2)cc1` was run?
Answer: -40.4% (active)

Question: With `Cc1ccccc1N1C(c2ccccc2)=NNC12C=CC(=O)c1c(O)cccc12` (centres undefined) as the compound, how does the growth read?
Answer: 83.8%

Question: `COc1cc(Nc2ccnc3ccc(Br)cc23)cc(OC)c1OC` was tested. Which growth did it give?
Answer: 30.4%

Question: With `CN1CCN(Cc2ccc(NC(=O)c3cncc(C#Cc4ccc(N)nc4)c3)cc2C(F)(F)F)CC1` as the compound, how does the growth read?
Answer: 1.97% (active)

Question: For `COc1ccc(Sc2[nH]c(C=O)c3ccccc23)cc1`, which growth is on record?
Answer: -17.3% (active)

Question: `COCCOCCOCc1n(Cc2ccc3ccccc3n2)c2ccccc2[n+]1Cc1ccc2ccccc2c1` was tested. Which growth did it give?
Answer: -30.3% (active)

Question: For `COc1ccc(C2C3CCc4ccccc4C3=NN2C(=O)c2cc(OC)c(OC)c(OC)c2)cc1O` (centres undefined), which growth is on record?
Answer: 45.7%

Question: For `O=c1[nH]cnc2nc[nH]c12`, which growth is on record?
Answer: 93.5%

Question: `CC(=O)O[C@H]1[C@H](CC#CC#CC[C@@H]2C[C@]3(C)[C@H]4CC=C5[C@H]6[C@@H](C)[C@H](C)CC[C@]6(C(=O)NCCN(CCN)CCN)CC[C@@]5(C)[C@]4(C)CC[C@H]3C(C)(C)[C@H]2OC(C)=O)C[C@]2(C)[C@H]3CC=C4[C@H]5[C@@H](C)[C@H](C)CC[C@]5(C(=O)NCCN(CCN)CCN)CC[C@@]4(C)[C@]3(C)CC[C@H]2C1(C)C` was tested. Which growth did it give?
Answer: 26.6%

Question: Which growth does the source give for `Fc1ccc2nc(-c3ccc(-c4noc(-c5ccc(Cl)cc5)n4)cc3)[nH]c2c1` here?
Answer: 106%

Question: For `CCNS(=O)(=O)c1ccc(C)cc1`, which growth is on record?
Answer: 99.1%

Question: `OC(c1cc(-c2ccc(C(F)(F)F)cc2)nc(-c2ccc(C(F)(F)F)cc2)c1)C1CCCCN1` (centres undefined) was tested. Which growth did it give?
Answer: -48.4% (active)

Question: For `CC1(C)C(N(O)C(=O)Nc2ccc(Cl)cc2)N(c2ccc(Cl)cc2)C(=O)N1CC(=O)N/N=C/C=C/c1ccc([N+](=O)[O-])o1` (centres undefined), which growth is on record?
Answer: -23.7% (active)

Question: `Cc1cc(N=Nc2ccc(-c3ccc(N=Nc4ccc(O)c(C(=O)O)c4)cc3)cc2)c(N)c(N=Nc2ccc(C(=O)O)cc2)c1N` was tested. Which growth did it give?
Answer: 67.1%

Question: How did the growth turn out when `NC(N)=N/N=C\c1cccc(OCc2ccccc2)c1` was run?
Answer: 69.6%

Question: Which growth does the source give for `CNC(=O)c1ccccc1Sc1ccc2c(/C=C/c3ccccn3)n[nH]c2c1` here?
Answer: 25.2%

Question: For `CC(=O)c1c(C)nc(-c2cc(C)cc(Cl)c2)nc1-c1cccc(Oc2ccccc2)c1`, which growth is on record?
Answer: 46.4%

Question: `CCN(CC)Cc1cc(Nc2nc(NC3CCC(N(C)C)CC3)c3ccccc3n2)ccc1OC` (centres undefined) was tested. Which growth did it give?
Answer: 0.511% (active)

Question: With `Cc1nc2c(-c3cnc(N)nc3)nc(N3CCOCC3)nc2n1C(C)C` as the compound, how does the growth read?
Answer: 12.8%

Question: With `C[C@@H]1C[C@H](N)C[C@H](c2ccncc2NC(=O)c2ccc(F)c(-c3c(F)cccc3F)n2)C1` as the compound, how does the growth read?
Answer: 4.68% (active)

Question: `Nc1nonc1-c1nc2ccccc2n1Cc1ccc(F)cc1` was tested. Which growth did it give?
Answer: 64.4%

Question: Which growth does the source give for `C=CC[C@]1(O)CC[C@H]2[C@@H]3CCc4cc(O)ccc4[C@H]3CC[C@@]21C` here?
Answer: 86.5%

Question: For `[Ag].[Ag].[NH-]S(=O)(=O)c1ccc(N=Nc2cc(N=Nc3ccc(S([NH-])(=O)=O)cc3)c3c(NC(=O)C(Cl)Cl)cccc3c2OC(=O)C(Cl)Cl)cc1.[c-]1nccs1.[c-]1nccs1`, which growth is on record?
Answer: 83.5%

Question: With `CCCCCCCCCCCCCCC(C(=O)OCC)C(=O)OCC` as the compound, how does the growth read?
Answer: 104%

Question: How did the growth turn out when `CN(C)c1ccc(C(c2ccccc2)c2ccc(N(C)C)cc2)cc1` was run?
Answer: 57.4%

Question: With `Cc1n(Cc2ccc3ccccc3n2)cc[n+]1Cc1ccc2ccccc2c1` as the compound, how does the growth read?
Answer: -3.22% (active)

Question: `FC(F)(F)c1ccc(/C=N/Nc2nnc3n2N=C(c2ccc(Cl)cc2)CS3)cc1` was tested. Which growth did it give?
Answer: 85.1%

Question: Which growth does the source give for `CS(=O)(=O)Nc1cc(-c2cc3ncc(C#N)c(Nc4ccc(Oc5ccccc5)c(Cl)c4)c3s2)cnc1Cl` here?
Answer: 62.7%

Question: Which growth does the source give for `Cc1cc(C)c2c(n1)sc1c(Nc3ccc(O)cc3)ncnc12` here?
Answer: 39%

Question: `c1ccc(C2=Nc3ccccc3SC2)cc1` was tested. Which growth did it give?
Answer: 93.8%

Question: For `COc1cc2c(cc1OCCCOc1cc3c(cc1OC)C(=O)N1CCC[C@H]1C=N3)C=CC(C)(C)O2`, which growth is on record?
Answer: 48%

Question: With `O=[N+]([O-])c1cccc(N=C(Nc2cccc([N+](=O)[O-])c2)c2ccccc2)c1` as the compound, how does the growth read?
Answer: 58.2%

Question: `C=CCn1c(C)nc2cc(Nc3nc(N4CCOCC4)nc4nc[nH]c34)ccc21` was tested. Which growth did it give?
Answer: 71.9%

Question: For `C=C1NC(=O)C(C(C)CC)NC(=O)C2CSCC(NC(=O)CCC(=O)O)C(=O)NC(Cc3ccccc3)C(=O)NC(C)C(=O)NC(CC(C)CC)C(=O)NC(C(=O)NC(Cc3ccccc3)C(=O)N3CCCC3C(=O)N2)C(C)OC(=O)C(CO)NC(=O)C(C(O)COC)N(C)C(=O)C(C(C)C)NC(=O)C(CC(C)CC)NC1=O` (centres undefined), which growth is on record?
Answer: 25.3% [6 µM]

Question: `COc1ccc(-c2nc(-c3cc(OC)cc(OC)c3)[nH]c2-c2ccc(OC)cc2)cc1` was tested. Which growth did it give?
Answer: -11.6% (active)

Question: For `N#Cc1nc(-c2cccc(Br)c2)cc(-c2ccc(Nc3nc(N4CCCCC4)nc(N4CCCCC4)n3)cc2)c1N`, which growth is on record?
Answer: -0.0335% (active)

Question: With `NC(N)=N/N=C\c1ccc(OCc2ccccc2)cc1` as the compound, how does the growth read?
Answer: 83.4%

Question: How did the growth turn out when `CCN(CC)CCC(CNc1ccnc2cc(Cl)ccc12)c1ccc(O)cc1` (centres undefined) was run?
Answer: 51.3%

Question: For `COS(=O)(=O)CCN(CCOS(C)(=O)=O)S(C)(=O)=O`, which growth is on record?
Answer: 99.8%

Source: PubChem BioAssay (NCI)
